Only some compounds are listed: those with a hit (about 2.9% of all), similar ones and a draw of the others.
IP6K1 inh: blocks human inositol hexakisphosphate kinase 1; Q92551; IP6K1 kinase, ADP-Glo luminescence, 2 h; hits give low values; activity change, % (series mostly up to about 58 µM); actives 0.81% (n = 140,000); in the data active = activity change below about -25%
Target sequence (Q92551 whole entry, looked up): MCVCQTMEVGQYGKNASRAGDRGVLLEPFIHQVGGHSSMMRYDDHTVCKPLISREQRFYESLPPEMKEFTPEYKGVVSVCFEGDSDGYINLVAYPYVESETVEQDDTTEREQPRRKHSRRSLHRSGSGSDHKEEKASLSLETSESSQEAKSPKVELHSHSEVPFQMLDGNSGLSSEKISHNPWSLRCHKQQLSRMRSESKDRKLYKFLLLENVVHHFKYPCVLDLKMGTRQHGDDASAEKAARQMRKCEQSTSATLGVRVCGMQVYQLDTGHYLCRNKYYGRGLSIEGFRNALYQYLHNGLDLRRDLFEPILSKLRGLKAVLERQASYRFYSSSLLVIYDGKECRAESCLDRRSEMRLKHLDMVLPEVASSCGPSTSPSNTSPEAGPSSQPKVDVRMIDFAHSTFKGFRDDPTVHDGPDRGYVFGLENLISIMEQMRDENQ
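ADP-Glo luminescence measures ADP made by human IP6K1 during a 2 h RT reaction with ATP/IP6 (mix at 1.3 mM/130 uM); top library doses 57.5 and 19.1 uM final.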
KDM5B inh: blocks human KDM5B histone demethylase activity. Potency, µM (doses to about 57.7 µM), usual class: inhibitors. KDM5B demethylase, FDH-coupled NADH fluorescence (FDH is formaldehyde dehydrogenase). AID 1347165. Q9UGL1. actives 2.6% (n = 220,000); note: nearly all actives have a fitted effect of over 70% in size
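Here, H3K4me3 peptide (12.5 µM in substrate mix) is demethylated by KDM5BΔAP, 200 nM final, after 10 min compound exposure. Formaldehyde product is coupled through FDH (0.25 U/mL in mix) to NADH fluorescence; 30-min ΔRFU feeds dose-response curves.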
SNCA expr inhib: SNCA gene expression inhibition; HEK-293 SNCA-luciferase knock-in, luminescence, 24 h; Potency, µM (doses to about 57.2 µM), hits mostly inhibitors; actives 0.17% (n = 140,000); note: nearly all actives have a fitted effect of over 45% in size
SNCA viab count: reduces viability of HEK-293 SNCA reporter cells; Potency, µM (top dose mostly 57.1 µM), hits mostly cytotoxic; actives 0.12% (n = 150,000); AID 1671193; HEK-293-SNCA-luc viability, GF-AFC fluorescence, 24 h; note: nearly all actives have a fitted effect of over 30% in size
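Cytotoxicity counterscreen: after 24 h compound treatment of genome-edited SNCA-luciferase HEK-293 cells, live-cell protease substrate GF-AFC read by fluorescence after 30 min; activity scaled between DMSO (0%) and medium-only (-100%), curves Hill-fitted.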
IP6K1 conf: confirmation of human IP6K1 inhibitors | shares compounds with IP6K1 inh | recombinant IP6K1 kinase, ADP-Glo luminescence, 2 h | Potency, µM (series often up to 49 µM), usual class: inhibitors | actives 13% (n = 1,200) | AID 1645852; note: nearly all actives have a fitted effect of over 65% in size
Each line names hits and unclear results; the compound was inactive in the other large screens (follow-up assays come after a bar, where shown). Unless noted, calls come from the whole dose curve; as a rule, active = well fitted curve in the direction sought with a large enough effect; inconclusive = small, poorly fitted or top-dose-only effect, or another doubt; inactive = no such curve, though single readings can be large; an effect the other way counts as inactive or inconclusive.

Cn1c(CC2CCS(=O)(=O)C2)nnc1SCC(=O)Nc1ccc(-c2ccccc2)cc1 (stereo not drawn)	none (no result: IP6K1 inh, SNCA expr inhib, SNCA viab count)
CCOc1cc(C(=O)Nc2ccc(-c3nc4ncccc4o3)cc2C)cc(OCC)c1OCC	IP6K1 inh -26 | IP6K1 conf inactive
CCOc1ccc(CNC(=O)C2CCN(S(=O)(=O)c3cn(C)cn3)CC2)cc1	IP6K1 inh -26 | IP6K1 conf inactive
COc1ncccc1-c1cnc2[nH]cc(CC(N)=O)c2c1	IP6K1 inh -29, KDM5B inh 32µM | IP6K1 conf inconclusive
COc1ccc2c(c1)C(CN1CCN(c3ccc4oc(C(=O)O)cc4c3Cl)CC1)=CC(C)(C)CO2	IP6K1 inh -74 (no result: KDM5B inh, SNCA expr inhib, SNCA viab count) | IP6K1 conf inactive
O=C1CCN(C(=O)c2cccs2)CCCC(C(=O)N2CCN(c3ccccn3)CC2)CCN1 (stereo not drawn)	KDM5B inh inconclusive
COc1ccc(NC(=O)c2nnn(Cc3ccccc3C)c2N)c(OC)c1	IP6K1 inh -27, KDM5B inh inconclusive, SNCA expr inhib inconclusive | IP6K1 conf inactive
CC(C)NC(=O)c1cc(Br)c(Br)s1	none (no result: IP6K1 inh, SNCA expr inhib, SNCA viab count)
Cc1ccc2c(CNCc3cccc(Cl)c3)c(C(=O)O)n(Cc3ccc(F)cc3Cl)c2c1	IP6K1 inh -27 | IP6K1 conf inactive
Cn1nnnc1SCCNCc1cc(Br)ccc1OCc1ccccc1Cl	IP6K1 inh -41, SNCA expr inhib inconclusive, SNCA viab count inconclusive | IP6K1 conf inactive
O=C(Cn1cccc1-c1nc(-c2ccccc2)no1)N1CCc2ccccc21	none
COc1ccc(-c2csc(=Nc3ccccc3)n2CCO)cc1F	IP6K1 inh -31, KDM5B inh inconclusive | IP6K1 conf inconclusive
NC(=O)Cc1c[nH]c2ncc(-c3ccccc3C(F)(F)F)cc12	IP6K1 inh -34, KDM5B inh inconclusive | IP6K1 conf inconclusive
O=C(Cc1cccc(Cl)c1)NCc1ccnc2[nH]ccc12	none
COCc1ccc2c(c1)c(OC(C)(C)C(=O)Nc1ccccn1)nn2Cc1ccccc1	KDM5B inh inconclusive
O=C(Cc1c[nH]c2ccccc12)Nc1cccc(F)c1	none (no result: IP6K1 inh, SNCA expr inhib, SNCA viab count)
CC(C)c1noc(-c2cccn3c(CNC(=O)c4ccncc4)nnc23)n1	KDM5B inh inconclusive
O=C(CCc1ncc(-c2ccccc2)o1)Nc1ccc(OCc2ccccc2)cc1	none (no result: IP6K1 inh, SNCA expr inhib, SNCA viab count)
CSc1ncccc1C(=O)NC1CC(c2cc(=O)[nH]c(N)n2)C1 (stereo not drawn)	none
CC[C@H](C)[C@H](N)C(=O)N1CCC2(CCC(=O)N(Cc3ccccc3)C2)CC1	IP6K1 inh -39, SNCA viab count inconclusive | IP6K1 conf inactive
Cc1ccc(-n2nc(CO)c(C(=O)NC(C)CCCc3ccccc3)n2)cc1 (stereo not drawn)	IP6K1 inh -31 | IP6K1 conf inactive
CN(Cc1ccncc1)C1CCOc2ccccc21 (stereo not drawn)	KDM5B inh inconclusive
Cc1ccc(CNC(=O)c2ccc3c(c2)c(C)c(C)n3Cc2ccccc2)o1	KDM5B inh inconclusive
O=C(Cc1c[nH]c2ncc(-c3ccc(Cl)cc3)cc12)NCc1cccnc1	IP6K1 inh -25, KDM5B inh inconclusive | IP6K1 conf inactive
O=C(NC1CCCCC1)c1ccc2nnc(-c3cccnc3)n2c1	none (no result: KDM5B inh)
O=C(Nc1ccc(N2CCN(c3ccc(F)cc3)CC2)c(C(=O)O)c1)c1cccs1	IP6K1 inh -27 | IP6K1 conf inconclusive
COc1ccc(-c2cnc3[nH]cc(CC(N)=O)c3c2)cc1OC	IP6K1 inh -31, KDM5B inh inconclusive | IP6K1 conf inconclusive
CN1CCN(c2ccc(NC(=O)c3cc(F)cc(F)c3)nc2)CC1	none (no result: IP6K1 inh, SNCA expr inhib, SNCA viab count)
Cc1ccc(CNS(=O)(=O)c2c(C)nc3sc(C)cn3c2=O)cc1	IP6K1 inh -27, KDM5B inh inconclusive | IP6K1 conf inactive
CCC(C(=O)N1CCN(c2ccccc2)CC1)n1nc(C)n2c(cc3sccc32)c1=O (stereo not drawn)	none
CN[C@@H](CO)C(=O)NCc1nc(-c2ccc(C)cc2)c(-c2ccccn2)[nH]1	IP6K1 inh -45, KDM5B inh inconclusive | IP6K1 conf inactive
CCc1nc(SCc2coc(-c3cccc(F)c3)n2)n[nH]1	none (no result: IP6K1 inh, SNCA expr inhib, SNCA viab count)
CCC(=O)Nc1cc(C)ccc1NC(=O)c1cccs1	none (no result: IP6K1 inh, SNCA expr inhib, SNCA viab count)
O=C(Nc1cnc(N2CCN(c3ccccc3)CC2)c(C(=O)O)c1)c1cccs1	IP6K1 inh -28, KDM5B inh inconclusive | IP6K1 conf inconclusive
Cc1ccc(CC(=O)NCc2nnc3c(-c4nc(C(C)C)no4)cccn23)cc1	KDM5B inh inconclusive
COc1cc(OC)cc(C(=O)Nc2nnc(C(F)(F)F)s2)c1	none (no result: IP6K1 inh, SNCA expr inhib, SNCA viab count)
N#Cc1ccc(-c2cnc3[nH]cc(NC(=O)c4cccnc4)c3c2)cc1	IP6K1 inh -28 (no result: KDM5B inh, SNCA expr inhib) | IP6K1 conf inconclusive
CCN(CC)C(=O)CCc1c(C)nn(-c2ccccc2)c1Oc1ccc(F)cc1F	none
O=C(NCCN[S+](=O)([O-])c1ccccc1)c1cccc(-c2ccc(C(F)(F)F)cc2)c1	SNCA expr inhib inconclusive (no result: KDM5B inh)
O=C(N[C@@H]1CN(Cc2ccccn2)CCC[C@H]1O)c1ccc(OCc2ccccc2)cc1	IP6K1 inh -33 | IP6K1 conf inactive
COCCn1ccc2c(C3=CCOCC3)nc(-c3cccc(N4CCOCC4)c3)cc21	KDM5B inh inconclusive
NC(=O)Cc1c[nH]c2ncc(-c3ccc(F)cc3)cc12	IP6K1 inh -29, KDM5B inh 35µM | IP6K1 conf inconclusive
COCCC(=O)N1CCCCCCNC(=O)[C@@H]2C[C@@H](C(=O)N3CCN(c4ccccn4)CC3)C[C@@H]21	KDM5B inh inconclusive, SNCA viab count inconclusive
COCCNCCCn1c(C(=O)CF)c(-c2ccc(C)cc2)c2c(N)ncnc21	none (no result: IP6K1 inh, KDM5B inh)
CC(=O)N1CC(CO)C2(CCN(C(=O)c3cccc(C#N)c3)CC2)C1 (stereo not drawn)	none
CN1C(=O)CC(C(=O)O)C12CCN(C(=O)Nc1cccc(F)c1)CC2 (stereo not drawn)	none
Clc1ccc(CN2CCC3(CC2)CC(Cc2ccccc2)=NO3)cc1	SNCA expr inhib inconclusive
NC(=O)c1cccc(CC2CCN(C(=O)c3ccnc(-n4cnnc4)c3)C2)c1 (stereo not drawn)	IP6K1 inh -27 | IP6K1 conf inactive
COc1ccc(-c2ccc(C(=O)NC3CC(c4cc(=O)[nH]c(N)n4)C3)o2)cc1 (stereo not drawn)	IP6K1 inh -30 | IP6K1 conf inconclusive
COc1ccc(-c2nc3cc(C)ccn3c2NC(=O)c2ccc(F)cc2)cc1	IP6K1 inh -32, KDM5B inh inconclusive, SNCA viab count inconclusive | IP6K1 conf inconclusive
O=C1c2ccccc2C(=O)c2c1ccc(O)c2O	IP6K1 inh -27 (no result: KDM5B inh) | IP6K1 conf 3.7µM
CCC(C(=O)N1CCN(c2cc(Cl)ccc2C)CC1)n1nc(C)n2c(cc3occc32)c1=O (stereo not drawn)	IP6K1 inh -26, KDM5B inh inconclusive | IP6K1 conf inactive
COCc1cc(=O)n(CC(=O)Nc2ccc(Br)cc2)c(N2CCOCC2)n1	none

Compound activity (PubChem)
